# A selection: hits, their analogues and other compounds. The true share with any hit is near 6.1%.
# ERG-DNA inh: blocks human ERG Ets domain binding to DNA; fluorescence polarization, His-ERG Ets domain / labelled DNA; 370,000 compounds, 0.028% hits; P11308; Potency, µM (series often up to 76.9 µM), for inactives: at the highest dose FP activity, negative = inhibition, most hits filed as inhibitors; active means well fitted inhibition curve with a large enough effect in the polarisation, with a control signal flat; inconclusive means small, poorly fitted or top-dose-only effect, or effect the other way, or a change in a side signal; inactive means no such curve, though single readings can be large or run the other way; the % refers to the polarisation;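 further: polarization taken with two DNA probes labelled with fluorescein and Texas red; potency means the concentration at half of the fitted maximal effect; % of control where 0% means no effect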
#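 His-tagged ERG Ets domain (1 uM in the protein solution; 300mM KCl, 50mM Tris-HCl, 1mM EDTA, 1mM DTT, pH 7.5) received compound, then a probe mix of 5 nM fluorescein-DNA and 100nM Texas-615-DNA. Fluorescence polarization was read for both dyes.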
# D3 ag: agonists of human D3 dopamine receptor; P35462; D3R DiscoveRx beta-arrestin cells, luminescence, 90 min; max activation, %; 410,000 compounds, 0.58% hits; in the data active means max activation above about 30%; further: 0% is about no effect
#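 Cells at 1500/well, incubated overnight, then treated with pinned compounds (dopamine as control) for 90 min at 37 degrees C. DiscoveRx reagent added for 30 - 60 minutes at room temperature; luminescence read.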
# D1 agonist: activates the human D1 dopamine receptor. P21728. HEK293 T-REx D1 cells, calcium flux, agonist mode. activation, % at 2 µM. 360,000 compounds, 1% hits; in the data active means activation above about 30%; further: 0% is about no effect
# Target sequence (P21728 whole entry, looked up): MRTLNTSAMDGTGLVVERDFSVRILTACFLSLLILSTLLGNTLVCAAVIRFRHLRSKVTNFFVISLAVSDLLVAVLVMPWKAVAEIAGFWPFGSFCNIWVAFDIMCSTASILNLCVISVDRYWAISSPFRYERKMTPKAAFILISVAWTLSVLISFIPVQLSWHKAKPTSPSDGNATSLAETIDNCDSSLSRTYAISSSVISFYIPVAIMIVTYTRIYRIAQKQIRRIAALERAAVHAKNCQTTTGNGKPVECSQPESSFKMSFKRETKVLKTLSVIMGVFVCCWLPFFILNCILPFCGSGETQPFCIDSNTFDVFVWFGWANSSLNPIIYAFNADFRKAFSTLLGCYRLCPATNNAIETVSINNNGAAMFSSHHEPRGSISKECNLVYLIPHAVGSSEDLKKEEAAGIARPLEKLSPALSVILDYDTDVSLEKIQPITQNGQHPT
#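 Inducible HEK293 T-REx D1 cells, force-coupled to calcium signalling, were plated at 4000 cells/well with tetracycline and held overnight at 30 C. After no-wash calcium dye loading, compound-evoked calcium rise over 180 s flagged agonists.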
# D1 antagonist: human D1 dopamine receptor antagonism | P21728 | HEK293 TREx D1 cells, calcium flux, dopamine EC80; hits give low values | activity change, negative = inhibition, % at 10 µM | 360,000 compounds, 3.2% hits | AID 504652; in the data active means activity change below about -30%; further: on the % scale 0 is the no-effect control and ±100 the full control effect
#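 Cells carrying a force-coupled, tetracycline-inducible human D1 receptor report calcium flux. Each well gets a 10 s baseline, compound with 180 s monitoring, then an EC80 dopamine stimulus with a second 180 s kinetic read.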
# D1 potentiator: human D1 dopamine receptor positive modulation. P21728. HEK293 TREx D1 cells, calcium flux, dopamine EC20 potentiation. potentiation, % at 10 µM. 360,000 compounds, 0.036% hits. AID 504651; in the data active means potentiation above about 30%; further: 0% is about no effect
# DRD3 antagonist: D3 dopamine receptor (human) antagonism. AID 652054. max response, negative = inhibition, %. D3R cells, DiscoveRx beta-arrestin luminescence, antagonist mode; hits give low values. 360,000 compounds, 2.5% hits; in the data active means max response below about -50%; inconclusive means no clear call, values can overlap the other calls; further: on the % scale 0 is the no-effect control and ±100 the full control effect
#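 Cells plated overnight at 1500 cells/well, then exposed to library compounds with dopamine controls for 90 minutes at 37 degrees C. DiscoveRx reagent added for 30–60 minutes at room temperature; luminescence read, quantitative HTS format.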
# An asterisk follows results filed as active; ? = inconclusive; nt = no result shown.
SMILES,ERG-DNA inh,D3 ag,D1 agonist,D1 antagonist,D1 potentiator,DRD3 antagonist
COc1cccc(C(=O)N2CCN(Cc3ccc4c(c3)OCO4)CC2)c1OC,-6.4%,-3.0,0.4,-21.7,-2.9,-67.4*
COc1ccc(Br)cc1C(=O)Nc1ccc(-c2nc3ncccc3o2)cc1C,-1.9%,5.9,2.3,8.4,1.5,nt
COc1cc(N)c(Cl)cc1C(=O)NC1CCN(Cc2ccccc2)CC1,4.1%,-96.3,nt,nt,nt,-108.3*
O=C(NCCc1ccccc1)c1ccc2nc(CCc3ccccc3)oc2c1,1.7%,5.8,13.7,0.4,1.3,nt
CCC1=Nc2cc(C(=O)NC3CCCC3)ccc2Sc2ccc(Cl)cc21,-8.5%,-13.7,5.3,-33.8*,-4.7,nt
CCc1ccccc1NC(=O)CC(c1ccc(OC)cc1)n1cccc1 (stereo not given),nt,-2.9,6.3,-1.8,-1.9,37.2
CCCCN(C(=O)CCNC(=O)NC12CC3CC(CC(C3)C1)C2)c1c(N)n(CCC)c(=O)[nH]c1=O,1.5%,-0.7,2.7,-16.5,1.5,-5.9
OC(Cn1cncn1)c1ccc(Cl)cc1Cl (stereo not given),14.0%,-3.8,0.6,-6.1,-4.3,0.0
CN(C(=O)CN1C(=O)c2cccc(N)c2C1=O)C1CCCCC1,11.4%,0.6,7.9,1.3,5.4,11.3
Cc1cccc(C)c1N1C(=O)c2ccccc2NC(=O)C1C(=O)Nc1ccc2c(c1)OCCO2 (stereo not given),nt,2.7,nt,nt,nt,9.4
CC(C)CC(c1nnnn1Cc1ccco1)N1CCN(C2CCCC2)CC1 (stereo not given),1.9%,0.6,2.5,-1.1,-1.1,-59.7*
CN1CCN(c2ccc(CNC(=O)c3cccc4c(-c5ccc(F)c(F)c5)coc34)cc2)CC1,nt,-14.5,nt,nt,nt,-83.1*
COc1ccc(C(Nc2cc(C)ccn2)c2ccc3ccc(C)nc3c2O)cc1 (stereo not given),17.8%,-35.4,7.0,-3.5,4.6,-77.2*
COC(=O)[C@]1(Cc2ccccc2)N[C@H](CN(C)C(=O)Nc2ccc(C)cc2)[C@@H]2C(=O)N(C)C(=O)[C@@H]21,5.7%,-14.2,nt,nt,nt,0.0
CC(=O)C1=C(C)NC(=O)NC1c1ccccc1OCC(=O)NCCc1ccccc1 (stereo not given),-7.2%,4.6,0.2,1.7,6.2,-63.8*
CC(NCC1COc2ccccc2O1)C(=O)NCc1ccccc1 (stereo not given),5.4%,-20.3,0.3,-9.8,-4.2,-29.0
Cc1ccc(SC(C)C(=O)NC(N)=O)c(C)c1 (stereo not given),141.5%,0.2,-0.2,1.2,2.0,5.6
COCCCNC(=S)N/N=C/c1ccc(O)cc1O,-18.9%,32.0*,3.3,-2.7,-6.2,-4.8
Cn1c(=O)c2cc(NC(=O)NCc3ccc(F)cc3)ccc2n1Cc1cccc(C(F)(F)F)c1,nt,8.9,nt,nt,nt,28.6
COc1cc(-c2nccc3cc4c(cc23)OCO4)cc(OC)c1OC,-2.9%,-7.0,nt,nt,nt,12.2
CC(=O)Nc1ccc(NC(=O)C2Cc3c(-c4ccc(Cl)cc4)ccnc3O2)cc1 (stereo not given),nt,5.1,nt,nt,nt,11.3
Nc1c(SCCC(=O)O)ccc2c1C(=O)c1ccccc1C2=O,56.2%,-8.3,9.8,0.5,0.0,-56.2*
CN1CCN(c2ccc(CNC(=O)c3ccc(-c4ccc(F)c(F)c4)c4ccoc34)cc2)CC1,nt,-12.6,nt,nt,nt,-66.5*
COCCCN1C(=O)C(CC(=O)NCCc2ccccn2)CC(C(=O)N2CCOCC2)=C1C (stereo not given),nt,-8.3,nt,nt,nt,-16.7
Cc1ccc2cc(CN(CCN3CCCC3)C(=O)Nc3ccccc3)c(=O)[nH]c2c1C,2.7%,-10.7,1.2,5.0,0.8,-67.4*
COc1ccc(C(=O)NC2CC2)cc1OC1CCN(Cc2cc(C)cc(C)c2)CC1,3.9%,-0.8,0.5,-50.7*,-19.4,17.0
Cc1nc(NCc2ccco2)c2cn[nH]c2n1,12.8%,15.1,nt,nt,nt,3.2
COc1ccc(CC(=O)OCC(=O)NC2CC2)cc1,0.1%,4.6,-0.5,0.4,-2.1,4.1

# Screening data deposited in PubChem BioAssay by National Center for Advancing Translational Sciences (NCATS).
